Holding throughout (assay): RNA Bind-n-Seq (nitrocellulose filter binding and sequencing); miR-122 guide loaded in AGO2; 60 min incubation; 30 mM Tris pH 8.0, 100 mM potassium acetate, 2 mM magnesium acetate, 0.5 mM TCEP, 0.005% NP-40, 0.01 mg/ml yeast tRNA; 3 nM AGO2-miR-122, 100 nM RNA library; 60; high values mean tight binding
Common to all, as to conditions: protein: recombinant; tags: His6 (N-terminal, pFastBac HTA)

For one assay, the target named is AGO2 L192P (Homo sapiens, UniProt Q9UKV8 1-859, L192P;S387D;S824A;S828D;S831D;S834A). In outline: (§1)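 Fold enrichment is each target's read fraction divided by its read fraction in the input library. Sf9 insect cells expressed His-tagged AGO2 from baculovirus; the protein was loaded with a synthetic guide RNA and purified by Ni-NTA and a biotinylated capture oligo. The bound RNA was extracted, reverse-transcribed, barcode-amplified and sequenced on Illumina.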
AGO2 L192P, sequence (Q9UKV8 whole entry L192P/S387D/S824A/S828D/S831D/S834A): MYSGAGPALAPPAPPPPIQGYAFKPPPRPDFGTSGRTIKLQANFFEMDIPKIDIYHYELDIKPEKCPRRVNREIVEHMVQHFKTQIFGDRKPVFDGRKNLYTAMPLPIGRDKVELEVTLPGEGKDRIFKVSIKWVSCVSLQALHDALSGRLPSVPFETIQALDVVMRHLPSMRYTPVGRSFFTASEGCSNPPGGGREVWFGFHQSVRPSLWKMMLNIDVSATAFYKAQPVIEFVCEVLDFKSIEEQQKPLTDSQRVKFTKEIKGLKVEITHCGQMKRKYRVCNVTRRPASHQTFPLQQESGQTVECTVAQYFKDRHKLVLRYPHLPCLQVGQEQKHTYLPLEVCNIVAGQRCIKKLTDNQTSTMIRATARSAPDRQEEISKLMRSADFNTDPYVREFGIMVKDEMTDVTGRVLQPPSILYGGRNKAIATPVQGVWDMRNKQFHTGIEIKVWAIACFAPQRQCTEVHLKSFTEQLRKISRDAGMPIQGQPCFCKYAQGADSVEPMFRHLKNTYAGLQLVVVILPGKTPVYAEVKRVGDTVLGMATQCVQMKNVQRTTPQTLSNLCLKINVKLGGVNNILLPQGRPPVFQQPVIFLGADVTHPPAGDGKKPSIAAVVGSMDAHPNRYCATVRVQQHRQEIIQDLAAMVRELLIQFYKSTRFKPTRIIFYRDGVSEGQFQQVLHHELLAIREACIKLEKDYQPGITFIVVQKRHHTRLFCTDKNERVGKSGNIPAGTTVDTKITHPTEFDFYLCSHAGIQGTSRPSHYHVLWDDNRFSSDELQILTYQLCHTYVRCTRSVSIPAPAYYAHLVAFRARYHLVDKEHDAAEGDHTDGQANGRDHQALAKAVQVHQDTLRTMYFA

The target in a further assay is AGO2 A367P (Homo sapiens, UniProt Q9UKV8 1-859, A367P;S387D;S824A;S828D;S831D;S834A). A digest of the protocol:
as §1

The target in another assay is AGO2 T357M (Homo sapiens, UniProt Q9UKV8 1-859, T357M;S387D;S824A;S828D;S831D;S834A). In outline:
as §1

The next assay concerns the target AGO2 F182del (Homo sapiens, UniProt Q9UKV8 1-859, S387D;S824A;S828D;S831D;S834A;del182-182). In outline: as §1

This note sets out measurements from article PMC12529666, “Dysregulation of AGO2-miRNA dynamics underlies the AGO2-associated Lessel–Kreienkamp syndrome”.

AGO2 A367P, sequence (Q9UKV8 whole entry A367P/S387D/S824A/S828D/S831D/S834A): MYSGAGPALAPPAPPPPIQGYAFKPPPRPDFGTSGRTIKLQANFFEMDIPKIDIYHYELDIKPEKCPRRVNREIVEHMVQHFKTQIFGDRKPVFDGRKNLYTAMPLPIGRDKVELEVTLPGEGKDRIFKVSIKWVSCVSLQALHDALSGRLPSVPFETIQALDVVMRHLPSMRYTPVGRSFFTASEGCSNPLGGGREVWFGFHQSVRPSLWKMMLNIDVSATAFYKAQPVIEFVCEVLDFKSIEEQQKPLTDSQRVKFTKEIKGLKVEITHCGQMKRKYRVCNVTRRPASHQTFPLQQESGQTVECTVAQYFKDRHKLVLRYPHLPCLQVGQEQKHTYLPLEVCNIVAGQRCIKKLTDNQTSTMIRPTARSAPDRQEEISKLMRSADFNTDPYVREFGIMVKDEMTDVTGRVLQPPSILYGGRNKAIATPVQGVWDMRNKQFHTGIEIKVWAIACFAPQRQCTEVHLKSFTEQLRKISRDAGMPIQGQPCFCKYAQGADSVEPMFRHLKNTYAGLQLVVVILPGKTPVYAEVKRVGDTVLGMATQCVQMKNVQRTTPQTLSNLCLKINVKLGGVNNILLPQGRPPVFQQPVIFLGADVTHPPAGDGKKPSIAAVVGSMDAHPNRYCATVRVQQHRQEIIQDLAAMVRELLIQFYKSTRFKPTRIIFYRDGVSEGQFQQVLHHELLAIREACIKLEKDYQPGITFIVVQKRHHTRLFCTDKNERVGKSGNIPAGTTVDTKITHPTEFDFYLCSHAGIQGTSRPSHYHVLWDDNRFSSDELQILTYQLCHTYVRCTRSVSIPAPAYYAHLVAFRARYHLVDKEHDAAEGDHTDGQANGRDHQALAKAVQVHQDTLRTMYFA
AGO2 T357M, sequence (Q9UKV8 whole entry T357M/S387D/S824A/S828D/S831D/S834A): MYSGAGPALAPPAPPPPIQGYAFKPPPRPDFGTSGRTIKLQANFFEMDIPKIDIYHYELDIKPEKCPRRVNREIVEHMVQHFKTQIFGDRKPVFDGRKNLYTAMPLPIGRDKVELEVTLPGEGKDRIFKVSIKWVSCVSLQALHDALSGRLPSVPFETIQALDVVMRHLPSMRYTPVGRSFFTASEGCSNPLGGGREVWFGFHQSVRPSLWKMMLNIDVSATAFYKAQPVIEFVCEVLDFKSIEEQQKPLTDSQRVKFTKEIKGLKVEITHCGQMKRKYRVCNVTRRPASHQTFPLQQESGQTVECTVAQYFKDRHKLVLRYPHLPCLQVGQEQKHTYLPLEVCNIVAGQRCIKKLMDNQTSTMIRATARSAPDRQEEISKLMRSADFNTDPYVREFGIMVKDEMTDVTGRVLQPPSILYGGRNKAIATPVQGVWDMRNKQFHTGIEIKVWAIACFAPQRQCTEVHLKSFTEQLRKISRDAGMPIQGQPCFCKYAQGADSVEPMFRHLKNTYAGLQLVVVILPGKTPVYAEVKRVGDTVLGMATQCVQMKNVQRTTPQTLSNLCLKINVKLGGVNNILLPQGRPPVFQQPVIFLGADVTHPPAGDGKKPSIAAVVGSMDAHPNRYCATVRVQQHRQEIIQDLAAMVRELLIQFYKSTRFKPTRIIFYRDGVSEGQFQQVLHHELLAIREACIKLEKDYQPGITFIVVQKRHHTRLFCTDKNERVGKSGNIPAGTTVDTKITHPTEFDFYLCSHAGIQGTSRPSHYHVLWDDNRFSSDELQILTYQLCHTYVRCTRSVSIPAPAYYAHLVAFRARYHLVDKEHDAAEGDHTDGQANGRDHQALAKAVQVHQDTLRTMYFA
AGO2 F182del, sequence (Q9UKV8 other isoform, or with tags, fused parts or gaps S387D;S824A;S828D;S831D;S834A;del182-182): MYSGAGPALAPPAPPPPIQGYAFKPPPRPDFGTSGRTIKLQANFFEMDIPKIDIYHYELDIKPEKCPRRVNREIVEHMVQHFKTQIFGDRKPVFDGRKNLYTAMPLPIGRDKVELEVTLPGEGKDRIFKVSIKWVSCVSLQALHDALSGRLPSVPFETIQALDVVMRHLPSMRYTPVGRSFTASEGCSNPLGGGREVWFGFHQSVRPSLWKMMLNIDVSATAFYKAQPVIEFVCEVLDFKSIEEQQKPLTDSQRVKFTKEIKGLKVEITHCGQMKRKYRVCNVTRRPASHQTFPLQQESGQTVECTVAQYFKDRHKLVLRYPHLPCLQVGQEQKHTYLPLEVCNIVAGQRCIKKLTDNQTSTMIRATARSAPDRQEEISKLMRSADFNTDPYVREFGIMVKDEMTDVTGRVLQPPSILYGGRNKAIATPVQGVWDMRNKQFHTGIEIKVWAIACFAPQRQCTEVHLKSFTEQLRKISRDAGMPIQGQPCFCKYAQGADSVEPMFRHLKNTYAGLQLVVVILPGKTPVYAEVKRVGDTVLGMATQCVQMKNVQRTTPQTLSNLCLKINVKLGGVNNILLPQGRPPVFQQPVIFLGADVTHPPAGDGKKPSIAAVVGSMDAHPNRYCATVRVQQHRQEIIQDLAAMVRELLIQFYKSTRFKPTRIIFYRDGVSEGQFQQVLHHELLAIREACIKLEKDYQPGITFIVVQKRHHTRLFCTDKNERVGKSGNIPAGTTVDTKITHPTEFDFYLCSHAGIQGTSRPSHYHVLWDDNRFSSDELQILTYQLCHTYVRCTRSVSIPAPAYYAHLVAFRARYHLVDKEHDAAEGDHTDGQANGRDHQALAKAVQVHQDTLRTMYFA

B1: ATACCCTA (ssRNA)
RNA 1: GAGUUCUACAGUCCGACGAUCCCAACAUACCCUACACCUGGAAUUCUCGGGUGCCAA
RNA 2: UGGAGUGUGACAAUGGUGUUUG
DNA 1: GATCGTCGGACTGTAGAACTC
DNA 2: TTGGCACCCGAGAATTCCA
modifications: constant regions annealed to DNA blockers; guide miR-122 5' phosphate
On to B1, for which the binding signal in the assay with AGO2 L192P was 0.447 fold enrichment over input; in the assay with AGO2 A367P, 0.148 fold enrichment over input; in the assay with AGO2 T357M, 0.496 fold enrichment over input.

B2: GCACCCTG (ssRNA)
RNA 1: GAGUUCUACAGUCCGACGAUCCCAACGCACCCUGCACCUGGAAUUCUCGGGUGCCAA
RNA 2: UGGAGUGUGACAAUGGUGUUUG
DNA 1: GATCGTCGGACTGTAGAACTC
DNA 2: TTGGCACCCGAGAATTCCA
modifications: constant regions annealed to DNA blockers; guide miR-122 5' phosphate
As to B2, the binding signal in the assay with AGO2 L192P is 0.416 fold enrichment over input; with AGO2 A367P it was 0.171 fold enrichment over input; in the assay with AGO2 T357M, 0.566 fold enrichment over input; in the assay with AGO2 F182del, 0.176 fold enrichment over input.

B3: GTATTCTA (ssRNA)
RNA 1: GAGUUCUACAGUCCGACGAUCCCAACGUAUUCUACACCUGGAAUUCUCGGGUGCCAA
RNA 2: UGGAGUGUGACAAUGGUGUUUG
DNA 1: GATCGTCGGACTGTAGAACTC
DNA 2: TTGGCACCCGAGAATTCCA
modifications: constant regions annealed to DNA blockers; guide miR-122 5' phosphate
As for B3, the binding signal is 0.434 fold enrichment over input with AGO2 L192P, 0.164 fold enrichment over input in the assay with AGO2 A367P and 0.606 fold enrichment over input in the assay with AGO2 T357M.

B4: GCACTTTA (ssRNA)
RNA 1: GAGUUCUACAGUCCGACGAUCCCAACGCACUUUACACCUGGAAUUCUCGGGUGCCAA
RNA 2: UGGAGUGUGACAAUGGUGUUUG
DNA 1: GATCGTCGGACTGTAGAACTC
DNA 2: TTGGCACCCGAGAATTCCA
modifications: constant regions annealed to DNA blockers; guide miR-122 5' phosphate
As for B4, the binding signal with AGO2 L192P is 0.493 fold enrichment over input; with AGO2 A367P it was 0.209 fold enrichment over input; with AGO2 T357M, 0.763 fold enrichment over input; with AGO2 F182del, 0.122 fold enrichment over input.

B5: GCATCTTA (ssRNA)
RNA 1: GAGUUCUACAGUCCGACGAUCCCAACGCAUCUUACACCUGGAAUUCUCGGGUGCCAA
RNA 2: UGGAGUGUGACAAUGGUGUUUG
DNA 1: GATCGTCGGACTGTAGAACTC
DNA 2: TTGGCACCCGAGAATTCCA
modifications: constant regions annealed to DNA blockers; guide miR-122 5' phosphate
Turning to B5, the binding signal with AGO2 L192P is 0.487 fold enrichment over input; in the assay with AGO2 A367P, 0.189 fold enrichment over input; with AGO2 T357M it was 0.676 fold enrichment over input.

B6: GTGCTTCA (ssRNA)
RNA 1: GAGUUCUACAGUCCGACGAUCCCAACGUGCUUCACACCUGGAAUUCUCGGGUGCCAA
RNA 2: UGGAGUGUGACAAUGGUGUUUG
DNA 1: GATCGTCGGACTGTAGAACTC
DNA 2: TTGGCACCCGAGAATTCCA
modifications: constant regions annealed to DNA blockers; guide miR-122 5' phosphate
Consider B6, for which the binding signal with AGO2 L192P is 0.507 fold enrichment over input; with AGO2 A367P, 0.218 fold enrichment over input; with AGO2 T357M, 0.615 fold enrichment over input; in the assay with AGO2 F182del, 0.235 fold enrichment over input.

B7: GCGCTTTA (ssRNA)
RNA 1: GAGUUCUACAGUCCGACGAUCCCAACGCGCUUUACACCUGGAAUUCUCGGGUGCCAA
RNA 2: UGGAGUGUGACAAUGGUGUUUG
DNA 1: GATCGTCGGACTGTAGAACTC
DNA 2: TTGGCACCCGAGAATTCCA
modifications: constant regions annealed to DNA blockers; guide miR-122 5' phosphate
For B7, the binding signal with AGO2 L192P was 0.493 fold enrichment over input; in the assay with AGO2 A367P, 0.201 fold enrichment over input; with AGO2 T357M, 0.695 fold enrichment over input.

B8: ACACCCTG (ssRNA)
RNA 1: GAGUUCUACAGUCCGACGAUCCCAACACACCCUGCACCUGGAAUUCUCGGGUGCCAA
RNA 2: UGGAGUGUGACAAUGGUGUUUG
DNA 1: GATCGTCGGACTGTAGAACTC
DNA 2: TTGGCACCCGAGAATTCCA
modifications: constant regions annealed to DNA blockers; guide miR-122 5' phosphate
As to B8, the binding signal was 0.472 fold enrichment over input in the assay with AGO2 L192P, 0.217 fold enrichment over input in the assay with AGO2 A367P, 0.558 fold enrichment over input in the assay with AGO2 T357M and 0.942 fold enrichment over input in the assay with AGO2 F182del.

B9: GTATTTTA (ssRNA)
RNA 1: GAGUUCUACAGUCCGACGAUCCCAACGUAUUUUACACCUGGAAUUCUCGGGUGCCAA
RNA 2: UGGAGUGUGACAAUGGUGUUUG
DNA 1: GATCGTCGGACTGTAGAACTC
DNA 2: TTGGCACCCGAGAATTCCA
modifications: constant regions annealed to DNA blockers; guide miR-122 5' phosphate
Regarding B9, the binding signal in the assay with AGO2 L192P is 0.481 fold enrichment over input; with AGO2 A367P it was 0.166 fold enrichment over input; with AGO2 T357M, 0.617 fold enrichment over input.

B10: GTGCTCTA (ssRNA)
RNA 1: GAGUUCUACAGUCCGACGAUCCCAACGUGCUCUACACCUGGAAUUCUCGGGUGCCAA
RNA 2: UGGAGUGUGACAAUGGUGUUUG
DNA 1: GATCGTCGGACTGTAGAACTC
DNA 2: TTGGCACCCGAGAATTCCA
modifications: constant regions annealed to DNA blockers; guide miR-122 5' phosphate
For B10, the results for the binding signal in the assay with AGO2 L192P, with AGO2 A367P and with AGO2 T357M were 0.463 fold enrichment over input, 0.178 fold enrichment over input and 0.601 fold enrichment over input, respectively.

B11: GTACCCCA (ssRNA)
RNA 1: GAGUUCUACAGUCCGACGAUCCCAACGUACCCCACACCUGGAAUUCUCGGGUGCCAA
RNA 2: UGGAGUGUGACAAUGGUGUUUG
DNA 1: GATCGTCGGACTGTAGAACTC
DNA 2: TTGGCACCCGAGAATTCCA
modifications: constant regions annealed to DNA blockers; guide miR-122 5' phosphate
For the molecule B11, the binding signal with AGO2 L192P was 0.497 fold enrichment over input; with AGO2 A367P, 0.247 fold enrichment over input; with AGO2 T357M, 0.616 fold enrichment over input; with AGO2 F182del it was 0.455 fold enrichment over input.
